According to PubChem BioAssay (NCATS):
Records with an inconclusive call do not appear. Values without a mark were called inactive. Activity calls are given as the source filed them. Calls follow the shape of the dose curve; as a rule, active = well fitted curve in the direction sought with a large enough effect; inconclusive = small, poorly fitted or top-dose-only effect, or another doubt; inactive = no such curve, though single readings can be large; an effect the other way counts as inactive or inconclusive. Bridge positions count the residues as written; N and C are the ends. Square brackets hold non-standard residues; d marks the D form. Peptide text beside a SMILES is read from it. NMeY = CN[CH](Cc1ccc(O)cc1)C(=O)O

target: Cellular tumor antigen p53 (Homo sapiens) (UniProt P04637); assay: Primary qHTS for small molecule compounds that upregulate eGFP-tagged delta133p53alpha (in N-terminal) cells. (AID 2060322); conditions: NCI-H358 eGFP-delta133p53alpha fluorescence, 24 h; activation: hits give high values; also: nearly all actives have a fitted effect of over 75% in size; also: potency is read from the fitted curve at half-maximal effect;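 as to activation: cells pre-induced with doxycycline then dosed without doxycycline; 0% = DMSO vehicle and 100% = reference activator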
Method in brief: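 NCI-H358 cells pre-induced 24 h with 10 ng/ml doxycycline for eGFP-delta133p53alpha, plated dox-free and exposed 24 h at 37C to titrated compounds. Fixed, Hoechst-stained; gated GFP peak intensity by laser scanning cytometry, normalized to DMSO (0%) and 57.5 uM 5-azacytidine (100%).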

Chain of Cellular tumor antigen p53 (Homo sapiens) (P04637 whole entry, looked up): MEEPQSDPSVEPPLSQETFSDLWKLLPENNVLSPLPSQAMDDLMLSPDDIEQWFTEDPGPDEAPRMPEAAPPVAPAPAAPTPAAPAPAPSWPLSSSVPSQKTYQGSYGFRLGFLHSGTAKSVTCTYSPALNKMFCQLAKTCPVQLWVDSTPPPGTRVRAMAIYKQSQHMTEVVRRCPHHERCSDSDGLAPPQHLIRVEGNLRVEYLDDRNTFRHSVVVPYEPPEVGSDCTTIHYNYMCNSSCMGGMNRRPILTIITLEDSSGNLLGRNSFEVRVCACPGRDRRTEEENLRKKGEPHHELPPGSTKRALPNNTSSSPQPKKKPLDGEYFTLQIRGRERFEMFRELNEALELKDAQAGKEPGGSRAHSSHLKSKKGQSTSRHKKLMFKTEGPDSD

SMILES | activation | Potency
CC(C)c1ccc(CC(=O)N2CCC[C@@H](c3cccc(OC(C)(C)C(=O)O)c3)C2)cc1 | 7% | –
COc1cc(C)c(C(=O)Oc2cc(C)c(C(=O)Oc3cc(C)c(C(=O)NC(C)C(=O)O)c(O)c3)c(O[C@@H]3O[C@H](CO)[C@@H](O)[C@H](O)[C@H]3OC(C)=O)c2)c(OC)c1 (some centres undefined) | -7.63% | –
C/C=C(\C)C(=O)O[C@H]1[C@H](O)[C@]2(COC(C)=O)[C@H](O)C[C@]3(C)C(=CCC4[C@@]5(C)CC[C@H](O[C@@H]6O[C@H](C(=O)O)[C@@H](O[C@@H]7O[C@H](CO)[C@@H](O)[C@H](O)[C@H]7O)[C@H](O)[C@H]6O[C@@H]6O[C@H](CO)[C@@H](O)[C@H](O)[C@H]6O)[C@](C)(CO)C5CC[C@]43C)[C@@H]2CC1(C)C (some centres undefined) | -8.4% | –
CC(C)(C)Oc1ccc(OCC2Cc3ccccc3CN2C(=O)c2cccc3ccccc23)cc1 (centres undefined) | -10.5% | –
COc1cc(/C=C/C(=O)O[C@@H]2C[C@](O)(C(=O)O)C[C@@H](O)[C@H]2O)ccc1O | 3.57% | –
CC(=O)OC[C@H]1O[C@H](O[C@]2(CO)O[C@H](CO)[C@@H](OC(=O)/C=C/c3ccccc3)[C@@H]2O)[C@H](O)[C@@H](O)[C@@H]1O | -0.763% | –
Fc1ccc(-c2c3cccc(C(F)(F)F)c3nn2Cc2ccc(F)cc2Cl)cc1 | -8.11% | –
CC(C)(O)/C=C/CC(C)(O)C1C(O)CC2(C)C3CCC4C(C)(C)C(=O)CCC4(C)C3CCC12C (centres undefined) | 2.29% | –
Cc1ccc(C(C)C)c(O[C@@H]2O[C@H](CO)[C@@H](O)[C@H](O)[C@H]2O)c1 | -1.53% | –
C[C@@H]1CCC/C=C/[C@H]2CC(=O)C[C@@H]2[C@@H](O)/C=C/C(=O)O1 | 9.82% | –
C=C(C)C(=O)OC1CC2(C)OC(=CC2=O)C(=C)CC2OC(=O)C(=C)C12 (centres undefined) | – | 4.67 µM (active)
C[C@H]1[C@@H](O)[C@H](O)C2[C@]3(C)C([C@@H](O)[C@H]4OC(=O)[C@@H]1[C@@]24C)[C@](C)(O)C=C[C@H]3O[C@@H]1O[C@H](CO)[C@@H](O)[C@H](O)[C@H]1O (some centres undefined) | 0.893% | –
CCC1C(=O)OC23C=C[C@@H]4C(C(=O)O)=CO[C@H](O[C@@H]12)[C@@H]43 (some centres undefined) | 7.63% | –
COC(=O)C1=CO[C@@H](O[C@@H]2O[C@H](CO)[C@@H](O)[C@H](O)[C@H]2O)C2C1CC(O)C2C (some centres undefined) | 2.29% | –

target: Aldehyde dehydrogenase, mitochondrial (Homo sapiens) (UniProt P05091); assay: qHTS for Inhibitors of the Aldehyde Dehydrogenase Family (ALDH2) Primary screen (AID 2061308); conditions: ALDH2 enzyme inhibition qHTS, 1536-well; series mostly up to 56 µM; activity change, negative = inhibition: at the top concentration;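 also: plate controls were vehicle for no effect and reference inhibitor for full effect; nearly all actives have a fitted effect of over 55% in size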

SMILES | activity change, negative = inhibition
CC(C)S(=O)(=O)NC[C@@H]1CC(c2ccc(N3CCCC3)c(F)c2)=NO1 | 41.7%
CCC(C)C1NC(=O)C2CCCN2C(=O)C(NC(C)=O)C(C)OC(=O)C(Cc2ccc(OC)cc2)N(C)C(=O)C2CCCN2C(=O)C(C(C)C)NC1=O (centres undefined) (Ac-TPIVP[NMeY](Me); ester 1-C; configuration not given here) | -0.51% [at 16.9 µM]
CC[N+]1(CC)CCC(=C(c2ccccc2)c2ccccc2)C1C (centres undefined) | -19%
COC1CC/C=C(\C)C(=O)Nc2cc(O)cc(c2)CC(C)CC(OC)C(O)C(C)/C=C(\C)C1OC(N)=O (centres undefined) | 5.75% [at 28 µM]
Cc1nc2ccc(Oc3ccc(F)cc3)cc2c(=O)n1C[C@H]1CCCN(C(C)C)C1 | 6.06%
C/C1=C\C[C@H](O[C@@H]2O[C@H](CO)[C@@H](O)[C@H](O)[C@H]2O)/C(C)=C/[C@H]2OC(=O)[C@H](C)[C@@H]2CC1 | -2.78% [at 28 µM]
C=C(C)C1CC(O)C(C)C12CC(O)C1(C)OC1C2O (centres undefined) | 5.91%
CC1(C)CC[C@]2(C(=O)O[C@@H]3O[C@H](CO)[C@@H](O)[C@H](O)[C@H]3O)[C@H](O)C[C@]3(C)C(=CCC4[C@@]5(C)CC[C@H](O[C@@H]6OC[C@@H](O)[C@H](O)[C@H]6O)[C@@](C)(C(=O)O)C5CC[C@]43C)[C@@H]2C1 (some centres undefined) | 3.08% [at 16.9 µM]
C/C=C/C=C/C=C/C(=O)O[C@@H]1[C@@H](OC)C2=C(C(=O)N(C(C)C(=O)O)C2)[C@@]2(C)CCCC(C)(C)[C@H]12 (some centres undefined) | 10.3% [at 28 µM]
C/C(=C\CCC1(C)C2CC3C(C2)C31C)C(=O)O (centres undefined) | 3.23%
O=C(/C=C/c1ccc(O)cc1)O[C@@H]1C[C@@](O)(C(=O)O)C[C@@H](O)[C@@H]1O | 6.85%
C[C@@H](Nc1cc(NS(=O)(=O)N2CCC2)nc(SCc2cccc(F)c2F)n1)[C@@H](O)CO | -8.99%
CC(=O)OC1C[C@]2(C)C(O)CC(C)=C[C@H](OC(=O)c3ccc(O)cc3)C2[C@]1(O)C(C)C (some centres undefined) | -2.46% [at 28 µM]
O=C(O[C@H]1[C@@H]2C=CO[C@@H](O[C@@H]3O[C@H](CO)[C@@H](O)[C@H](O)[C@H]3O)[C@@H]2[C@@]2(CO)O[C@@H]12)c1ccccc1 | 10.8% [at 28 µM]
CCNC1(C(N)=O)CN(c2nc(C)nc3c(-c4ccc(Cl)cc4)c(-c4ccccc4Cl)nn23)C1 | -17.7%
CCc1ccc(Cc2ccc3c(c2)[C@]2(OC3)O[C@H](CO)[C@@H](O)[C@H](O)[C@H]2O)cc1 | -5.17%
Nc1nc2c(c(=O)[nH]1)C[C@@H](CCc1ccc(C(=O)N[C@@H](CCC(=O)O)C(=O)O)cc1)CN2 | -5.2%
C/C=C(/C)C(=O)OC1C=C2C3C(C)C(C)C(OC(=O)C(C)C(C)O)CC3(C)CCC2(C)C2(C)CC(OC(C)=O)C3C(C)(C)C(O)C(=O)CC3(C)C12 (centres undefined) | -10.2% [at 16.9 µM]
C[C@H](C(=O)NC1CCCC1)N(C(=O)Cn1nnc(-c2ccc3c(c2)OCO3)n1)C1CCCCC1 | 14%
O=C(O)Cc1ccccc1Oc1ccc(Cl)cc1Cl | -15%

SMILES | activity change, negative = inhibition
CC1(C)CC2C3=CCC4[C@@]5(C)CC[C@H](OC6OCC(O)C(OC7OC(CO)C(O)C(O)C7O)C6O)C(C)(C)C5CC[C@@]4(C)[C@]3(C)C[C@H](O)[C@@]2(CO)[C@H](OC(=O)c2ccccc2)C1 (some centres undefined) | 0.883% [at 16.9 µM]
COCC(=O)N1CCc2cc(-c3csc(NC(=O)c4cc(OC)cc(OC)c4)n3)ccc21 | -7.13%
COc1ccc([C@H]2OC[C@H]3O[C@@H](O[C@H]4[C@@H]2NC[C@@H]4O)[C@H](O)[C@H]3O)cc1 | 8.21%
C[C@@H]1O[C@@H](O[C@H]2[C@H](OC(=O)C34CCC5(C)C(=CCC6C7(C)CC(O)C(O[C@@H]8O[C@H](C(=O)O)[C@@H](O)[C@H](O)[C@H]8O)C(C)(C(=O)O)C7CCC65C)C3CC(C)(C)CC4O)O[C@H](C)[C@@H](O)[C@@H]2O)[C@H](O)[C@@H](O[C@@H]2OC[C@](O)(CO)[C@H]2O[C@@H]2O[C@H](CO)[C@@H](O)[C@H](O)[C@H]2O)[C@H]1O (some centres undefined) | 0.837% [at 11.2 µM]
O=c1c2cccnc2n(-c2cccc([N+](=O)[O-])c2)c(=O)n1Cc1ccncc1 | -8.48%
C[C@]1(CO)CN(c2cc(C(=O)Nc3ccc4c(c3)-c3c(c(C(N)=O)nn3-c3ccc(F)cc3)CC4)c(Cl)cn2)C[C@@]1(C)CO | 2.9%
CC(C)c1ccc(CC(=O)N2CCC[C@@H](c3cccc(OC(C)(C)C(=O)O)c3)C2)cc1 | -11.1%
COc1cc(C)c(C(=O)Oc2cc(C)c(C(=O)Oc3cc(C)c(C(=O)NC(C)C(=O)O)c(O)c3)c(O[C@@H]3O[C@H](CO)[C@@H](O)[C@H](O)[C@H]3OC(C)=O)c2)c(OC)c1 (some centres undefined) | -4.12% [at 16.9 µM]
C/C=C(\C)C(=O)O[C@H]1[C@H](O)[C@]2(COC(C)=O)[C@H](O)C[C@]3(C)C(=CCC4[C@@]5(C)CC[C@H](O[C@@H]6O[C@H](C(=O)O)[C@@H](O[C@@H]7O[C@H](CO)[C@@H](O)[C@H](O)[C@H]7O)[C@H](O)[C@H]6O[C@@H]6O[C@H](CO)[C@@H](O)[C@H](O)[C@H]6O)[C@](C)(CO)C5CC[C@]43C)[C@@H]2CC1(C)C (some centres undefined) | 6.05% [at 16.9 µM]
CC(C)(C)Oc1ccc(OCC2Cc3ccccc3CN2C(=O)c2cccc3ccccc23)cc1 (centres undefined) | -7.1%
COc1cc(/C=C/C(=O)O[C@@H]2C[C@](O)(C(=O)O)C[C@@H](O)[C@H]2O)ccc1O | -6.86%
CC(=O)OC[C@H]1O[C@H](O[C@]2(CO)O[C@H](CO)[C@@H](OC(=O)/C=C/c3ccccc3)[C@@H]2O)[C@H](O)[C@@H](O)[C@@H]1O | -7.12% [at 28 µM]
Fc1ccc(-c2c3cccc(C(F)(F)F)c3nn2Cc2ccc(F)cc2Cl)cc1 | -3.23%
CC(C)(O)/C=C/CC(C)(O)C1C(O)CC2(C)C3CCC4C(C)(C)C(=O)CCC4(C)C3CCC12C (centres undefined) | -5.83% [at 28 µM]
Cc1ccc(C(C)C)c(O[C@@H]2O[C@H](CO)[C@@H](O)[C@H](O)[C@H]2O)c1 | -2.2%
C[C@@H]1CCC/C=C/[C@H]2CC(=O)C[C@@H]2[C@@H](O)/C=C/C(=O)O1 | -3.52%
C=C(C)C(=O)OC1CC2(C)OC(=CC2=O)C(=C)CC2OC(=O)C(=C)C12 (centres undefined) | 3.42%
C[C@H]1[C@@H](O)[C@H](O)C2[C@]3(C)C([C@@H](O)[C@H]4OC(=O)[C@@H]1[C@@]24C)[C@](C)(O)C=C[C@H]3O[C@@H]1O[C@H](CO)[C@@H](O)[C@H](O)[C@H]1O (some centres undefined) | 0.185% [at 28 µM]
CCC1C(=O)OC23C=C[C@@H]4C(C(=O)O)=CO[C@H](O[C@@H]12)[C@@H]43 (some centres undefined) | -3.99%
COC(=O)C1=CO[C@@H](O[C@@H]2O[C@H](CO)[C@@H](O)[C@H](O)[C@H]2O)C2C1CC(O)C2C (some centres undefined) | 8.97%
